# In PubChem BioAssay (NCATS):
# Unmarked numbers belong to inactive results. Results filed as inconclusive are left out. A call without a number means that no potency is given here. The source made the active and inactive calls. Calls come from the whole dose curve; as a rule, active = well fitted curve in the direction sought with a large enough effect; inconclusive = small, poorly fitted or top-dose-only effect, or another doubt; inactive = no such curve, though single readings can be large; an effect the other way counts as inactive or inconclusive.
# How the values were obtained:
# [1] = molecular target: Phospholipid hydroperoxide glutathione peroxidase GPX4 (Homo sapiens) (UniProt P36969); experiment: Primary qHTS Assay for Inhibitors of Recombinant Selenoprotein Glutathione Peroxidase 4 (GPX4) (AID 1845192); note: nearly all actives have a fitted effect of over 65% in size; for activity change, negative = inhibition: series mostly up to about 50 µM
# Sequence of Phospholipid hydroperoxide glutathione peroxidase GPX4 (Homo sapiens) (P36969 whole entry, looked up): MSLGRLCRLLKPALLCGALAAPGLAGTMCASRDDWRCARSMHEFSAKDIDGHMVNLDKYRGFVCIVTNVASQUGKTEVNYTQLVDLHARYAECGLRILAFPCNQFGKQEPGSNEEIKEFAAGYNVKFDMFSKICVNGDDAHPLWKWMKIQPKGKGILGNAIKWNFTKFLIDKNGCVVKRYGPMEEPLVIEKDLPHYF
# Procedure, shortened: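 GR-coupled assay: recombinant GPX4 preincubated 30 min with compound at room temperature; final 200 nM GPX4, 1 mM GSH, 0.5 mM cumene hydroperoxide, 0.5 mM NADPH, 100 nM GR, 0.01% BSA, pH 7.5 Tris. NADPH fluorescence (340/450 nm) read at 0 and 15 min.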
# [2] = molecular target: Luciferin 4-monooxygenase (Photinus pyralis) (UniProt P08659); experiment: Primary firefly luciferase (FLuc) qHTS assay for identification of artifact compounds. (AID 1845220); conditions: outcome: dose series up to 54.1 µM; note: nearly all actives have a fitted effect of over 60% in size; for activity change, negative = inhibition: series mostly up to about 54 µM
# Procedure, shortened: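 Enzymatic FLuc inhibition assay: compounds pre-exposed to luciferin/ATP (10 uM each) for 15 min, then purified P. pyralis enzyme at 10 nM added. Read-out: luminescence at 5 min.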
# [3] = Primary fluorescence-based thiol-reactive (MSTI) qHTS assay for identification of artifact compounds. (AID 1845221);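 note: series mostly up to about 54 µM; thiol-reactive compounds lower the probe fluorescence signal; nearly all actives have a fitted effect of over 65% in size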
# Procedure, shortened: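 Thiol-reactive compounds detected by quenching of 4 uM MSTI fluorescence (525/598 nm) after 1 h room-temperature dark incubation in PBS pH 7.4, 2% DMSO. qHTS titration; percent inhibition Hill-fitted against Acetyl-MSTI/MSTI controls.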
# [4] = test system: Nanoluciferase (engineered Oplophorus gracilirostris luciferase); experiment: Primary Nanoluciferase (NLuc) qHTS assay for identification of artifact compounds. (AID 1845222);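 note: NLuc secreted into diluted conditioned medium of S16 cells; series mostly up to about 54 µM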
# Procedure, shortened: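 S16 cell supernatant NLuc, 1:55; cpds qHTS; 15 min RT dark; Nano-Glo substrate 1:100, 5 min; luminescence; Hill fit of % inhibition.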
# [5] = Primary redox qHTS assay for identification of artifact compounds. (AID 1845223)
# Procedure, shortened: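 Amplex Red (25 uM) and HRP (250 mU/mL) in HBSS, with compounds for 15 min, then 250 uM DTT for 30 min, room temperature, dark. Fluorescence 525/598 nm read; normalized to DMSO and 10 uM DA3003; Hill fit.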
# [6] = Quantitative High-Throughput drug screen in 47 multiple myeloma cell lines against the NCATS MIPE library collection: FR4_PLB cell viability assay (AID 1918924; note: nearly all actives have a fitted effect of over 35% in size; note: potency is the fitted concentration of half-maximal effect)
# Procedure, shortened: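 Inhibition of cell viability is measured here. Each line was plated at 500 cells per well, treated with MIPE 4.0 drugs, kept 48 hours at 37C, then assayed for ATP content by CellTiter-Glo luminescence.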
# [7] = Quantitative High-Throughput drug screen in 47 multiple myeloma cell lines against the NCATS MIPE library collection: Delta47_JCRB cell viability assay (AID 1918925; note: nearly all actives have a fitted effect of over 45% in size; note: potency is the fitted concentration of half-maximal effect)
# Procedure, shortened: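 qHTS of the MIPE 4.0 collection: 500 myeloma cells/well, 48 h drug exposure at 37C in 5% CO2, then CellTiter-Glo for 5 min at room temperature before luminescence reading.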
# [8] = molecular target: Glutathione peroxidase 1 (Homo sapiens) (UniProt P07203); experiment: Primary qHTS Assay for Inhibitors of Recombinant Selenoprotein Glutathione Peroxidase 1 (GPX1) (AID 1845191); note: nearly all actives have a fitted effect of over 65% in size
# Sequence of Glutathione peroxidase 1 (Homo sapiens) (P07203 whole entry, looked up): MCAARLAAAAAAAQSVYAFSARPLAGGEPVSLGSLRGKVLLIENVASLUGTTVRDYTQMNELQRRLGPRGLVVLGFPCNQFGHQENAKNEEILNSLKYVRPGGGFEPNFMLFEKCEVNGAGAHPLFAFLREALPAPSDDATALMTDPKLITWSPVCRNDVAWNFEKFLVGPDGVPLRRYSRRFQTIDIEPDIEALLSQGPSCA
# Procedure, shortened: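 GR-coupled assay: compounds preincubated 30 min at room temperature with GPX1, then reaction started with CHP; final 10 nM GPX1, 1 mM GSH, 0.5 mM CHP, 0.5 mM NADPH, 100 nM GR, 0.01% BSA, pH 7.5 Tris buffer. NADPH fluorescence (340/450 nm) read at 0 and 15 min.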
structure (smiles),measurement,setting,value
CN(C)CCc1c[nH]c2ccc(C[C@H]3COC(=O)N3)cc12,Potency,[1],inactive
same,outcome,[2],inactive
same,Potency,[3],inactive
same,outcome,[4],inactive
same,Potency,[5],inactive
same,Potency,[6],inactive
same,Potency,[7],inactive
O=S(=O)(O)CCS,Potency,[8],inactive
same,Potency,[1],inactive
same,Potency,[6],inactive
same,Potency,[7],inactive
CO[C@@H]1[C@@H](OC(N)=O)[C@@H](O)[C@H](Oc2ccc3c(O)c(NC(=O)c4ccc(O)c(CC=C(C)C)c4)c(=O)oc3c2C)OC1(C)C,Potency,[1],inactive
same,Potency,[7],5.26 µM (active)
CCOC(=O)[C@H](CCc1ccccc1)N[C@H]1CCc2ccccc2N(CC(=O)O)C1=O,Potency,[1],inactive
same,Potency,[7],20.9 µM (active)
Cc1noc(NS(=O)(=O)c2ccc(N)cc2)c1C,Potency,[1],inactive
same,Potency,[6],inactive
same,Potency,[7],inactive
Cc1cccc(Nc2ccncc2S(=O)(=O)NC(=O)NC(C)C)c1,Potency,[1],inactive
same,Potency,[6],inactive
same,Potency,[7],inactive
CC(C)(C)NC(=O)[C@H]1CC[C@H]2[C@@H]3CC[C@H]4NC(=O)C=C[C@]4(C)[C@H]3CC[C@]12C,Potency,[1],inactive
same,Potency,[7],0.526 µM (active)
CN(Cc1cc(Br)cc(Br)c1N)C1CCCCC1,Potency,[1],inactive
same,Potency,[6],inactive
same,Potency,[7],inactive
Cc1ccc(S(=O)(=O)N[C@@H](Cc2ccccc2)C(=O)CCl)cc1,Potency,[1],inactive
same,Potency,[6],20.9 µM (active)
same,Potency,[7],5.26 µM (active)
C[C@]12C=CC(=O)C=C1CC[C@@H]1[C@@H]2C(=O)C[C@@]2(C)[C@H]1CC[C@]2(O)C(=O)CO,Potency,[1],inactive
same,Potency,[6],inactive
Oc1c(Cl)cc(Cl)c2cccnc12,Potency,[1],inactive
same,Potency,[6],18.7 µM (active)
same,Potency,[7],23.5 µM (active)
CN1CCN(c2c(F)cc3c(=O)c(C(=O)O)cn4c3c2OCN4C)CC1,Potency,[1],inactive
same,Potency,[6],inactive
same,Potency,[7],inactive
NC(N)=NC(N)=NCCc1ccccc1,Potency,[1],inactive
same,Potency,[7],9.35 µM (active)
CC(N)C12CC3CC(CC(C3)C1)C2 (stereo not drawn),Potency,[1],inactive
same,Potency,[6],inactive
same,Potency,[7],inactive
CCCCc1oc2ccc(NS(C)(=O)=O)cc2c1C(=O)c1ccc(OCCCN(CCCC)CCCC)cc1,Potency,[1],inactive
same,outcome,[2],inactive
same,outcome,[4],inactive
same,Potency,[5],inactive
same,Potency,[6],16.6 µM (active)
same,Potency,[7],11.8 µM (active)
CC1=CC(=O)c2ccccc2C1=O,Potency,[1],inactive
same,Potency,[6],26.4 µM (active)
same,Potency,[7],16.6 µM (active)
NC(=O)N1c2ccccc2CC(=O)c2ccccc21,Potency,[1],inactive
same,Potency,[6],inactive
same,Potency,[7],inactive
Cn1c(=O)c2c(ncn2CC(O)CO)n(C)c1=O (stereo not drawn),Potency,[1],inactive
same,Potency,[6],inactive
same,Potency,[7],inactive
CC(C)C1CCC(C(=O)N[C@H](Cc2ccccc2)C(=O)O)CC1 (stereo partly drawn),Potency,[1],inactive
same,Potency,[7],inactive
COc1c(N2CCNC(C)C2)c(F)cc2c(=O)c(C(=O)O)cn(C3CC3)c12 (stereo not drawn),Potency,[1],inactive
same,Potency,[6],inactive
CCCc1cc(C(N)=S)ccn1,Potency,[1],inactive
same,Potency,[6],inactive
same,Potency,[7],inactive
O=c1cc(O)c(Cl)c[nH]1,Potency,[1],inactive
same,Potency,[6],inactive
same,Potency,[7],inactive
CC(=O)[C@H]1CC[C@H]2[C@@H]3CCC4=CC(=O)CC[C@]4(C)[C@H]3CC[C@]12C,Potency,[1],inactive
same,Potency,[7],inactive
CN1CCCC(n2nc(Cc3ccc(Cl)cc3)c3ccccc3c2=O)CC1 (stereo not drawn),Potency,[1],inactive
same,Potency,[6],23.5 µM (active)
N[C@@H](C(=O)N[C@@H]1C(=O)N2C(C(=O)O)=C(Cl)CS[C@H]12)c1ccccc1,"activity change, negative = inhibition",[1],3.64% [at 9.73 µM]
same,Potency,[7],inactive
CCn1cc(C(=O)O)c(=O)c2cc(F)c(N3CCN(C)CC3)cc21,Potency,[1],inactive
same,Potency,[6],inactive
same,Potency,[7],inactive
COC(=O)Nc1nc2ccc(C(=O)c3ccccc3)cc2[nH]1,Potency,[1],inactive
same,Potency,[6],0.296 µM (active)
same,Potency,[7],1.66 µM (active)
COC(=O)Nc1nc2ccc(Sc3ccccc3)cc2[nH]1,Potency,[1],inactive
same,Potency,[6],0.935 µM (active)
same,Potency,[7],1.05 µM (active)
O=C(O)C1CCCN(CCC=C(c2ccccc2)c2ccccc2)C1 (stereo not drawn),Potency,[1],inactive
same,Potency,[6],inactive
same,Potency,[7],inactive
COC(=O)Nc1nc2ccc(S(=O)c3ccccc3)cc2[nH]1 (stereo not drawn),Potency,[1],inactive
same,Potency,[6],7.43 µM (active)
same,Potency,[7],6.62 µM (active)
CNCC[C@H](Oc1cccc2ccccc12)c1cccs1,Potency,[1],inactive
same,Potency,[6],3.72 µM (active)
same,Potency,[7],2.35 µM (active)
C1CCC(C(CC2CCCCN2)C2CCCCC2)CC1 (stereo not drawn),Potency,[1],inactive
same,Potency,[6],11.8 µM (active)
same,Potency,[7],13.2 µM (active)
Nc1[nH]c(=O)ncc1F,Potency,[1],inactive
same,Potency,[6],inactive
same,Potency,[7],inactive
N=C(N)c1ccc(OCCCCCOc2ccc(C(=N)N)cc2)cc1,Potency,[1],inactive
same,Potency,[6],18.7 µM (active)
same,Potency,[7],5.26 µM (active)
CC(C)Cn1cnc2c(N)nc3ccccc3c21,Potency,[1],inactive
same,Potency,[6],inactive
Cc1ccnc2c1NC(=O)c1cccnc1N2C1CC1,Potency,[1],inactive
same,Potency,[6],inactive
same,Potency,[7],20.9 µM (active)
CC(C)(C)C(=O)OCOP(=O)(COCCn1cnc2c(N)ncnc21)OCOC(=O)C(C)(C)C,Potency,[1],inactive
same,Potency,[6],6.62 µM (active)
same,Potency,[7],0.0833 µM (active)
Cc1cc(NS(=O)(=O)c2ccc(N)cc2)no1,Potency,[1],inactive
same,Potency,[6],inactive
same,Potency,[7],inactive
COc1cc2nc(N3CCCN(C)CC3)nc(NC3CCN(Cc4ccccc4)CC3)c2cc1OC,Potency,[6],5.26 µM (active)
same,Potency,[7],2.09 µM (active)
